DAX1 inh-1 = NR0B1 (DAX1) inhibition. inhibition, % at 6.75 µM. 340,000 compounds, 0.99% hits. HEK293 Gal4-DAX1 luciferase reporter, luminescence. P51843;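 active = inhibition above the mean over all tested compounds plus 3 SD, cut at about 4.2% in these data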;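 note: 0% = DAX1-transfected cells with DMSO and 100% = empty-vector control cells with DMSO; inhibition shows as a rise in luminescence from relieved DAX1 repression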
Target sequence (P51843 207-470 limits assumed): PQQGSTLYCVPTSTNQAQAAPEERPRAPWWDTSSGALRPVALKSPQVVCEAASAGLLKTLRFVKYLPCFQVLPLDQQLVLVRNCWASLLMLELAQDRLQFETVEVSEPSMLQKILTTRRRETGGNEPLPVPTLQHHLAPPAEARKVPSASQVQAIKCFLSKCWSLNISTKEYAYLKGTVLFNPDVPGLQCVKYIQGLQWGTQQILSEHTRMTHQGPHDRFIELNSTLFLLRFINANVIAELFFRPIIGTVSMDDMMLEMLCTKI
hgDAF-12 ag = agonists of H. glycines DAF-12 nuclear receptor; HEK293 GAL4-hgDAF12 UAS-luciferase reporter, agonist luminescence; normalized to butyrate control; activation, % at 6.8 µM; 370,000 compounds, 1.8% hits;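 active = activation above a cutoff set at the mean of all screened compounds plus 3 SD, cut at about 10% in these data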;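 note: 0% = DMSO wells and 100% = sodium butyrate wells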
hcDAF12 agonist = activators of H. contortus DAF-12 nuclear receptor; 370,000 compounds, 1.4% hits; AID 652067; HEK293 hcDAF-12 lit1-tk-luc reporter, luminescence; 0% DMSO, 100% Δ7-dafachronic acid; activation, % at 6.8 µM;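 active = activation above the mean of all tested compounds plus 3 SD, cut at about 5.5% in these data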;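 note: 100% = response to 3 µM Δ7-dafachronic acid high control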
AHR activator = human AHR activation; activation, % at 5 µM; 320,000 compounds, 2.5% hits; P35869; AID 2796; AHR-responsive luciferase reporter cells, luminescence; in the data active = activation above about 47%;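 note: 0% = vehicle wells and 100% = reference agonist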
ssDAF-12 act = activators of S. stercoralis DAF-12 nuclear receptor; 370,000 compounds, 1% hits; activation, % at 6.8 µM; HEK293 ssDAF-12/GRIP1 lit1-tk-luc reporter, luminescence; % of 3 µM dafachronic acid response;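 active = activation above the mean over all tested compounds plus 3 SD, cut at about 0.9% in these data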;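 note: 0% = DMSO-only wells and 100% = 3 µM delta7-dafachronic acid wells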
DAX1 inh-2 = blocks DAX1 repression of SF-1 activated StAR promoter. HEK293T StAR-luciferase reporter, SF-1/DAX-1 repression relief. inhibition, % at 6.8 µM. 370,000 compounds, 1.1% hits. AID 652010;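 active = inhibition above the mean over all tested compounds plus 3 SD, cut at about 3.6% in these data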;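 note: 0% = DAX-1 cells with DMSO and 100% = cells lacking DAX-1 with DMSO; higher inhibition means more luminescence from relief of DAX-1 repression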
DAX1 conf = NR0B1 (human) inhibition, confirmation; shares compounds with DAX1 inh-2; inhibition, % at 6.8 µM; 2,400 compounds, 87% hits; HEK293T StAR-promoter luciferase reporter, SF-1/DAX-1 repression;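 active = inhibition above the average of every tested compound plus 3 SD, cut at about 3.8% in these data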;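 note: 0% = DAX-1 cells with DMSO and 100% = no DAX-1 control cells with DMSO; active compounds raise luminescence by relieving repression of the StAR reporter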
Target sequence (P51843 whole entry, looked up): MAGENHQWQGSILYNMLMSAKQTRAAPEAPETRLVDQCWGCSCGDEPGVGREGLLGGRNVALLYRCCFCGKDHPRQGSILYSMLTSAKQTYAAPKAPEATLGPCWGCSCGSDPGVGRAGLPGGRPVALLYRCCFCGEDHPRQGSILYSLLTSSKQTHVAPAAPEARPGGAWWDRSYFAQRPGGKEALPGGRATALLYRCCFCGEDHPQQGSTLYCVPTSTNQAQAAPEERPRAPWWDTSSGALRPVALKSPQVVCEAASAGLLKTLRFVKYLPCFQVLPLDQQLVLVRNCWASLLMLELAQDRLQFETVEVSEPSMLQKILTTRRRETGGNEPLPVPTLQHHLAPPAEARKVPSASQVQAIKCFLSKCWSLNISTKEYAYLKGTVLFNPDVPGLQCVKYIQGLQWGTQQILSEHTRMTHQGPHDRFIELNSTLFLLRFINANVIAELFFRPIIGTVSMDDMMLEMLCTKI
SF1 mutant ctr = nonselective inhibitor or artifact in SF-1 mutant DAX1 counter-screen | HEK293 StAR-luciferase, SF-1 AF2 mutant, luminescence | inhibition, % at 6.8 µM | AID 652136 | 2,400 compounds, 78% hits | shares compounds with DAX1 inh-2;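 active = inhibition above the mean of all tested compounds plus 3 SD, cut at about 3% in these data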;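 note: 0% = DAX-1 transfected cells with DMSO and 100% = cells without DAX-1 with DMSO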
LXR ag = activates human LXR-beta, counter-screen for hcDAF-12 agonists; HEK293 Gal4-LXR tk-luc reporter, luminescence, 24 h; normalized: DMSO 0%, positive control 100%; shares compounds with hcDAF12 agonist; 3,400 tested, under 10 active; activation, % at 6.8 µM;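 active = mean percent activation of the reporter above a cutoff set as the average over tested compounds plus their standard deviation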
hcDAF12 conf = confirmation of H. contortus DAF-12 agonists; shares compounds with hcDAF12 agonist; HEK293 hcDAF-12 lit1-tk-luc reporter, luminescence; % of Δ7-dafachronic acid response; activation, % at 6.8 µM; 3,400 compounds, 61% hits; AID 743032;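 active = mean activation across triplicate tests above the threshold derived from the earlier primary screen, cut at about 5.5% in these data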;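 note: 0% = DMSO only wells and 100% = 3 µM Δ7-dafachronic acid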
hgDAF12 conf = hgDAF-12 agonism, confirmation assay; shares compounds with hgDAF-12 ag; HEK293 GAL4-hgDAF12 luciferase reporter, agonist mode; percent of butyrate response; activation, % at 6.8 µM; 3,300 compounds, 80% hits; AID 743050;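 active = mean activation over triplicate wells above the hit cutoff derived from the earlier primary screen, cut at about 11% in these data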;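 note: 0% = DMSO low control and 100% = 2 mM sodium butyrate high control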
LXRb DAF12 ctr = LXR-beta agonism as DAF-12 counter-screen; shares compounds with hgDAF-12 ag; HEK293 Gal4-LXR luciferase reporter, 24 h; activation, % at 6.8 µM; 3,300 tested, under 10 active;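 active = mean activation of the triplicate above a set limit carried over from the primary screen, none filed active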
An asterisk follows results filed as active. Hits are enriched below; roughly 5.7% of the tested compounds scored in any of these assays.

Screening Cn1c(=NC(=O)c2ccco2)sc2ccccc21 returned DAX1 inh-1 2.7, hgDAF-12 ag 21.1*, hcDAF12 agonist 19.9*, AHR activator 71.1*, ssDAF-12 act 4.0*, DAX1 inh-2 7.1*, DAX1 conf 8.1*, SF1 mutant ctr 4.9*, LXR ag 1.3, hcDAF12 conf 15.7*, hgDAF12 conf 20.0* and LXRb DAF12 ctr 0.9.
COc1ccccc1/C=C/c1onc(C)c1S(=O)(=O)N1CCC(C(=O)NC(C)C)CC1 was read as DAX1 inh-1 1.6, hgDAF-12 ag 1.8, hcDAF12 agonist -2.2, AHR activator 0.3, ssDAF-12 act -1.4 and DAX1 inh-2 -1.0.
`CCCNC(=O)CN1C(=O)COc2ccc(S(=O)(=O)N3CC(C)CC(C)C3)cc21` (stereo not given) gave DAX1 inh-1 -0.8, hgDAF-12 ag 0.0, hcDAF12 agonist 0.7, AHR activator 2.9, ssDAF-12 act -1.2 and DAX1 inh-2 -1.4.
CC(=O)Nc1ccc(-c2csc(N/N=C(/C)c3ccccc3)n2)cc1 was read as DAX1 inh-1 -1.3, hgDAF-12 ag 0.8, hcDAF12 agonist 0.1, AHR activator 0.4, ssDAF-12 act 0.1 and DAX1 inh-2 -0.8.
`CCCc1cc(C(=O)Nc2ccc(C)cc2)no1` gave DAX1 inh-1 1.5, hgDAF-12 ag 17.4*, hcDAF12 agonist 6.2*, AHR activator -0.5, ssDAF-12 act 0.8, DAX1 inh-2 5.2*, DAX1 conf 8.7*, SF1 mutant ctr 7.3*, hgDAF12 conf 13.3* and LXRb DAF12 ctr 0.8.
Screening O=C(OCC(=O)N1CCOCC1)c1cc(F)c(F)cc1Cl returned DAX1 inh-1 1.1, hgDAF-12 ag 0.6, hcDAF12 agonist 0.1, AHR activator -1.1, ssDAF-12 act -1.3 and DAX1 inh-2 -0.2.
CC(=O)c1ccc(NC(=O)Nc2ccc(Cl)cc2)cc1 was read as DAX1 inh-1 1.9, hgDAF-12 ag 14.9*, hcDAF12 agonist 7.1*, AHR activator 0.1, ssDAF-12 act 0.0, DAX1 inh-2 6.5*, DAX1 conf 6.6*, SF1 mutant ctr 5.8*, LXR ag 0.8, hcDAF12 conf 7.4*, hgDAF12 conf 16.4* and LXRb DAF12 ctr 0.5.
For COCc1[nH]nc2c1C(c1ccc3c(c1)OCO3)N(c1ccc(OC)cc1)C2=O (stereo not given) the results were hgDAF-12 ag 2.3, hcDAF12 agonist 0.3, ssDAF-12 act -1.2 and DAX1 inh-2 -1.0.
`Cc1ccc2c(Cl)c(C(=O)NCC3CCCO3)sc2c1` (stereo not given) gave DAX1 inh-1 2.8, hgDAF-12 ag 7.8, hcDAF12 agonist 3.0, AHR activator -9.2, ssDAF-12 act -0.3 and DAX1 inh-2 2.9.
For O=C(NCCc1ccccc1)c1ccccc1NC(=O)C1CCCCC1C(=O)O (stereo not given) the results were hgDAF-12 ag 17.9*, hcDAF12 agonist 9.3*, AHR activator -3.6, ssDAF-12 act 0.5, DAX1 inh-2 4.9*, DAX1 conf 5.4*, SF1 mutant ctr 4.3*, LXR ag 0.7, hcDAF12 conf 3.4, hgDAF12 conf 14.4* and LXRb DAF12 ctr 0.6.
`COc1cc(OC)c(OC)cc1/C=N/N(C)c1ccccc1` gave DAX1 inh-1 -1.8, hgDAF-12 ag -0.8, hcDAF12 agonist -2.7, AHR activator 45.0, ssDAF-12 act -1.3 and DAX1 inh-2 -0.7.
Screening O=C(/C=C\Nc1ccc(Br)cc1)c1cccnc1 returned DAX1 inh-1 1.5, hgDAF-12 ag 18.3*, hcDAF12 agonist 8.3*, AHR activator -2.3, ssDAF-12 act 0.7, DAX1 inh-2 5.9*, DAX1 conf 16.4*, SF1 mutant ctr 9.3*, LXR ag 1.4, hcDAF12 conf 6.5*, hgDAF12 conf 15.6* and LXRb DAF12 ctr 1.0.
Screening O=C(Nc1ccccc1)c1ccc(-c2ccc(F)cc2)s1 returned DAX1 inh-1 1.6, hgDAF-12 ag 13.3*, hcDAF12 agonist 5.4, AHR activator -3.5, ssDAF-12 act 1.0*, DAX1 inh-2 7.1*, DAX1 conf 11.3*, SF1 mutant ctr 7.0*, hgDAF12 conf 17.6* and LXRb DAF12 ctr 0.7.
`Cc1ccc(CNC(=O)N[C@@H](Cc2ccccc2)C(=O)O)cc1` gave DAX1 inh-1 -0.8, hgDAF-12 ag -0.4, hcDAF12 agonist -2.0, AHR activator -0.8, ssDAF-12 act -1.9 and DAX1 inh-2 0.8.
CCc1ccc(NC(=O)c2noc3c2CCCCC3)cc1 was read as DAX1 inh-1 4.8*, hgDAF-12 ag 15.1*, hcDAF12 agonist 5.3, AHR activator -5.2, ssDAF-12 act 1.2*, DAX1 inh-2 5.7*, DAX1 conf 16.3*, SF1 mutant ctr 9.0*, hgDAF12 conf 19.8* and LXRb DAF12 ctr 0.8.
Cc1ccc(NC(=O)C2CCN(S(=O)(=O)c3ccc4c(c3)OCCO4)CC2)nc1 was read as DAX1 inh-1 -2.5, hgDAF-12 ag 1.3, hcDAF12 agonist -0.9, AHR activator 7.6, ssDAF-12 act -0.9 and DAX1 inh-2 1.9.
COc1ccc(NC(=O)c2noc3c2CCCCC3)cc1 was read as DAX1 inh-1 2.8, hgDAF-12 ag 20.2*, hcDAF12 agonist 5.7*, AHR activator 17.6, ssDAF-12 act -0.4, DAX1 inh-2 4.5*, DAX1 conf 11.5*, SF1 mutant ctr 5.5*, hgDAF12 conf 18.1* and LXRb DAF12 ctr 0.7.
For COCC1CCN(C(=O)c2cc(COc3ccc(F)cc3F)on2)C1 (stereo not given) the results were DAX1 inh-1 0.2, hgDAF-12 ag -0.8, hcDAF12 agonist -1.5, AHR activator -1.7, ssDAF-12 act -1.1 and DAX1 inh-2 1.8.
`COc1ccc(C(=O)Nc2nnc(SCC(=O)Nc3ccc(NC(C)=O)cc3)s2)c(OC)c1` gave DAX1 inh-1 9.3*, hgDAF-12 ag 14.5*, hcDAF12 agonist 8.7*, AHR activator -6.6, ssDAF-12 act 0.7, DAX1 inh-2 12.7*, DAX1 conf 13.6*, SF1 mutant ctr 7.2*, LXR ag 1.3, hcDAF12 conf 7.6*, hgDAF12 conf 19.1* and LXRb DAF12 ctr 1.1.

Bioassay records (PubChem)
